The results in this text go back to PubChem BioAssay (NCATS).

“And” between values parts separate entries of the source, which are not always exact repeats. Equal values may be shown once. Records with an inconclusive call do not appear. Unmarked numbers belong to inactive results. Calls come from the whole dose curve; as a rule, active = well fitted activation curve with a large enough effect in the signal ratio, with a control signal flat (not every such curve was filed as active); inconclusive = small, poorly fitted or top-dose-only effect, or effect the other way, or a change in a side signal; inactive = flat fitted curve, though single readings scatter; the % refers to the signal ratio.

A short description of the assay: qHTS Assay for Identification of Small Molecule Agonists for Hypoxia Response Element Signaling Pathway (AID 914). Note: % of control where 0% means no effect. As to conditions: ME-180 (cervical carcinoma) HRE-bla reporter, beta-lactamase ratio, CoCl2, 17 h; hits give high values. In outline:
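Reporter activity (beta-lactamase, CCF4 460nm/530nm ratio) in HRE-bla ME-180 cells is recorded after 17 h compound exposure with EC50 CoCl2 at 37 degrees Celsius. AC50 values come from titration data.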
On the technique in general: In qHTS, concentration-response curves come from the screen itself.
For the compound `CC(C)CO/N=C1/C[C@@H](O)[C@@H](O)[C@@H]2[C@@H]3C(=O)N(C4CCCCC4)C(=O)[C@H]3CC[C@@H]12`, the activation was -7.25%.

Regarding `CSCC[C@@H]1NC(=O)C/C=C\[C@@H](C)COC(=O)[C@H](C)COC1=O`, the activation is 5.76%.

As to `CCN1C(=O)[C@H]2[C@H]3[C@H](O)[C@H](O)C/C(=N/OCc4ccccc4)[C@@H]3CC[C@@H]2C1=O`, the activation was -12.3%.

For the compound `CO[C@H]1COC(=O)[C@H](C)COC(=O)[C@H](C)NC(=O)C/C=C\[C@H]1C`, the activation is 5.98%.

Regarding `Cc1cc2c(nc1C)CCCCN2C[C@H](O)CN1CCCc2nc(-c3ccc(Br)cc3)ccc21`, the activation was -0.373%.

As for `C/C(CCN1CCCc2nc(C)c(C)cc21)=N\O[C@@H](C)c1cn([C@@H]2COC[C@@H]2O)nn1`, the activation was 8.15%.

With `O=C(N/N=C1/C[C@@H](O)[C@@H](O)[C@@H]2[C@@H]3C(=O)N(c4cccc(Oc5ccccc5)c4)C(=O)[C@H]3CC[C@@H]12)OCc1ccccc1`, the activation is -0.0366%.

On to `C#CCCCO/N=C1/C[C@@H](O)[C@@H](O)[C@@H]2[C@@H]3C(=O)N(c4cccc(Oc5ccccc5)c4)C(=O)[C@H]3CC[C@@H]12`, for which the activation is -6.82%.

As for `CC(C)[C@@H](OCc1ccccc1)[C@H](C)/C=N\OC[C@@H](C)[C@H](OCc1ccccc1)C(C)C`, the activation was -1.89%.

For the compound `Cc1ccc2nc3nc4ccc[nH]c4cc3c2c1`, the activation was -21.2%.

`CO[C@H]1COC(=O)[C@@H](C)COC(=O)[C@H](C)NC(=O)C/C=C\[C@H]1C`: the activation was -4.15%.

Regarding `CC(C)[C@@H](OCc1ccccc1)[C@H](C)/C=N\OC[C@@H](O)[C@@H]1O[C@@H]2OC(C)(C)O[C@@H]2[C@H]1O`, the activation was 7%.

`COc1ccc(COC(=O)N/N=C2/C[C@@H](O)[C@@H](O)[C@@H]3[C@@H]4C(=O)N(Cc5ccc6c(c5)OCO6)C(=O)[C@H]4CC[C@H]23)cc1`: the activation was -9.34%.

On to `O=C(N/N=C1/C[C@@H](O)[C@@H](O)[C@@H]2[C@@H]3C(=O)N(c4cccc(Oc5ccccc5)c4)C(=O)[C@H]3CC[C@H]12)OCc1ccccc1`, for which the activation is 9.49%.

In the case of `CSCC[C@@H]1NC(=O)C/C=C\[C@@H](C)COC(=O)[C@@H](C)COC1=O`, the activation is -8.61%.

`CC(C)C(=O)N[C@H]1CCCN1C(=O)/C=C\c1ccccc1`: the activation is 4.87%.

Take `CC(C)[C@H](NC(=O)OC(C)(C)C)[C@@H](O)CC(=O)C(C)(C)C`: the activation is 3.44%.

Consider `O=C1C=C[C@@H](O)[C@H]2[C@@H]3C(=O)N(C[C@@H]4CCCO4)C(=O)[C@@H]3CC[C@H]12`, for which the activation is -2.79%.

As to `CC(C)CO/N=C1/C[C@@H](O)[C@@H](O)[C@@H]2[C@@H]3C(=O)N(C4CCCCC4)C(=O)[C@H]3CC[C@H]12`, the activation is -3.43%.

Turning to `COC(=O)C/C=C\[C@@H](C)[C@H]1C=C[C@H](O)[C@@H](CO)O1`, the activation is 10.7%.

As for `C[C@H](c1ccccc1)N1C(=O)[C@H]2[C@@H]3[C@H](O)[C@H](O)CC(=O)[C@H]3CC[C@H]2C1=O`, the activation is 0.807%.

For the compound `CC(C)=CCC/C(C)=C/CO/N=C1/C[C@@H](O)[C@@H](O)[C@@H]2[C@@H]3C(=O)N(c4cccc(Oc5ccccc5)c4)C(=O)[C@H]3CC[C@H]12`, the activation was 7.14%.

On to `CCN1C(=O)[C@H]2[C@@H]3[C@H](O)[C@H](O)CC(=O)[C@H]3CC[C@H]2C1=O`, for which the activation is -3.64% and -8.67%.

As to `COc1ccc(COC(=O)N/N=C2/C[C@@H](O)[C@@H](O)[C@@H]3[C@@H]4C(=O)N(Cc5ccc6c(c5)OCO6)C(=O)[C@H]4CC[C@@H]23)cc1`, the activation is 0.811%.

`COC(=O)C/C=C\[C@@H](C)[C@@H]1C=C[C@H](OC(C)=O)[C@H](COC(C)=O)O1`: the activation was 1.52%.

Take `CCN1C(=O)[C@H]2[C@H]3[C@H](O)[C@H](O)C/C(=N/OCc4ccccc4)[C@H]3CC[C@@H]2C1=O`: the activation is 7.18%.

With `COC(=O)C(C(=O)OC)[C@@H]1CCCC(=O)C1`, the activation is -2.41%.

In the case of `c1ccc([C@H]2NCCc3c2[nH]c2ccccc32)cc1`, the activation was -22.5%.

Take `CC(C)=CCC/C(C)=C/CO/N=C1/C[C@@H](O)[C@@H](O)[C@@H]2[C@@H]3C(=O)N(c4cccc(Oc5ccccc5)c4)C(=O)[C@H]3CC[C@@H]12`: the activation is 6.84%.
